Shh pathway inh – Sonic Hedgehog pathway inhibition; Shh-LIGHT2 Gli-luciferase reporter, 30 h; inhibition, % (no concentration beside the values); 2.1% of 22,000 active; AID 2313;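 active = mean inhibition across valid replicates above about 65%, limit read from the data; inconclusive = mean under the limit, yet half or more replicates past it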;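 also: pathway switched on by Shh-conditioned medium diluted 1 in 25 in low serum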
NOMO-1 viab – STK33 inhibitor candidate reducing NOMO-1 cell viability; AID 2330; 7.5% of 37,000 active; inhibition, % (test concentration not listed); NOMO-1 AML viability, CellTiter-Glo luminescence, 72 h; in the data active = inhibition above about 80%; inconclusive = no clear call, values can overlap the other calls
MITF inhib – blocks MITF activity. TRPM1 promoter luciferase, luminescence, 24 h. inhibition, % (test concentration not listed). 0.28% of 37,000 active. AID 2240; in the data active = inhibition above about 85%; inconclusive = no clear call, values can overlap the other calls; inactive = below about 68%;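 also: human melanocyte line stably carrying TRPM1 promoter luciferase reporter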
* marks the source's active call; other numbers are inactive results; ? = inconclusive; / = no result given. Hits are enriched below; roughly 8.1% of the tested compounds scored in any of these assays.

SMILES	Shh pathway inh	NOMO-1 viab	MITF inhib
C[C@@H]1CN([C@@H](C)CO)C(=O)c2cc(NS(=O)(=O)c3ccc(Cl)cc3)ccc2O[C@@H]1CN(C)Cc1ccc(C(=O)Nc2ccccc2N)cc1	/	110.4*	21.0
Cc1ccc(S(=O)(=O)N(C)C[C@H]2Oc3c(NC(=O)c4cc(C)nn4C)cccc3C(=O)N([C@H](C)CO)C[C@H]2C)cc1	-6.9	-1.9	-6.4
CCCCCCCCCC/C=C\CCCCCCCc1cccc(O)c1C(=O)O	103.1*	119.2*	80.7
C[C@H](CO)N1C[C@H](C)[C@@H](CN(C)Cc2ccc(C(F)(F)F)cc2)Oc2c(NC(=O)C3CCCCC3)cccc2C1=O	-12.5	99.4*	43.3
O=C1C(=O)N(CCc2ccccc2)C(c2ccco2)C1C(=O)c1cc2ccccc2o1 (centres undefined)	/	-4.3	-11.6
CC1CCc2c(sc3ncnc(SCC(=O)Nc4cccc(Cl)c4Cl)c23)C1 (centres undefined)	/	11.3	-12.6
CCCc1nnc(NC(=O)c2nc(SC)ncc2Cl)s1	/	-3.5	16.1
C[C@H](CO)N1C[C@H](C)[C@H](CN(C)C(=O)Nc2ccc(C(F)(F)F)cc2)Oc2c(NC(=O)CCCCCC(=O)Nc3ccccc3N)cccc2C1=O	/	114.2*	22.4
Cc1ccc(NC(=O)C23CC4CC(CC(C4)C2)C3)cc1	/	21.9	-10.7
COC(=O)COc1cccc(NC(=O)c2ccc(Cl)cc2)c1	/	113.6*	7.4
C[C@@H]1CCCCO[C@@H](CN(C)C)[C@@H](C)CN([C@H](C)CO)C(=O)c2cc(NC(=O)c3ccccc3)ccc2O1	-4.1	122.6*	0.4
CCCn1nnc(NC(=O)COc2ccc(Cl)c(C)c2)n1	/	-3.1	-9.0
CC(=O)Nc1ccc(C(=O)CSc2nc(-c3ccccc3)cs2)cc1	/	-28.1	-94.4
COc1ccc(-c2cc(=O)oc3cc(OC(C(=O)O)c4ccccc4)ccc23)cc1 (centres undefined)	/	3.0	-7.7
CC(C)[C@@H]1NC(=O)[C@@H](Cc2c[nH]c3ccccc23)n2c1nc1ccccc1c2=O	-9.4	5.9	18.7
CC(C)NC(=O)Nc1cccc2c1O[C@@H](CN(C)Cc1ccc(C(=O)Nc3ccccc3N)cc1)[C@@H](C)CN([C@@H](C)CO)C2=O	/	141.1*	19.1
C[C@H](CO)N1C[C@H](C)[C@H](CN(C)C(=O)Nc2ccc(F)cc2)Oc2c(NC(=O)Nc3cccc4ccccc34)cccc2C1=O	28.0	123.8*	?
CC(C)NC(=O)N(C)C[C@@H]1Oc2ccc(NC(=O)NC3CCCCC3)cc2C(=O)N([C@H](C)CO)C[C@@H]1C	-0.1	4.5	-1.5
N#CCCCN1C(=O)C(O)(CC(=O)c2ccc3c(c2)OCCO3)c2ccccc21 (centres undefined)	/	26.1	19.5
O=C(COc1ccccc1[N+](=O)[O-])Nc1ccc(N2CCN(C(=O)c3ccco3)CC2)cc1	/	58.8	69.9
C[C@H]1CN([C@@H](C)CO)C(=O)c2cccc(NC(=O)Nc3ccc(F)cc3)c2O[C@@H]1CN(C)Cc1ccc(C(=O)Nc2ccccc2N)cc1	/	139.6*	-5.6
CCC(Sc1nnc(C)s1)C(=O)Nc1ccc(Cl)cc1 (centres undefined)	/	-2.6	-2.7
C[C@H]1CN([C@@H](C)CO)C(=O)c2cc(NC(=O)Nc3ccccc3)ccc2O[C@H]1CN(C)Cc1ccc(C(F)(F)F)cc1	/	14.3	6.8
CCn1c(SCC(=O)Nc2cc(Cl)cc(Cl)c2)nnc1-c1ccc(C)cc1	/	42.8	42.6
Cc1ccc(-c2noc(CCC(=O)NC(C)(C)C)n2)cc1	/	17.5	-75.9
SMILES	Shh pathway inh	NOMO-1 viab	MITF inhib
C[C@@H]1CN([C@@H](C)CO)C(=O)c2cc(NC(=O)Nc3cccc4ccccc34)ccc2O[C@@H]1CN(C)Cc1ccc(Oc2ccccc2)cc1	/	114.4*	7.0
C[C@H](CO)N1C[C@H](C)[C@@H](CN(C)Cc2ccc(C(F)(F)F)cc2)Oc2ccc(NC(=O)Nc3ccc(C(F)(F)F)cc3)cc2C1=O	-53.2	129.7*	10.7
NC(=O)CN1C(=O)C(O)(C2CCc3ccccc3C2=O)c2ccccc21 (centres undefined)	/	14.7	10.7
C[C@H](CO)N1C[C@H](C)[C@H](CN(C)Cc2ccncc2)Oc2ccc(NC(=O)Cc3ccccc3)cc2C1=O	/	98.1*	3.4
CS(=O)(=O)N(CC(=O)Nc1ccccc1C(F)(F)F)c1ccc(Cl)c(C(F)(F)F)c1	/	4.2	2.8
C[N+]1(CC(O)CN2CCCC2=O)CCCCCC1 (centres undefined)	/	-2.0	5.4
Cc1ccc(S(=O)(=O)Nc2ccc3c(c2)C(=O)N([C@@H](C)CO)C[C@H](C)[C@@H](CN(C)Cc2ccc(Cl)c(Cl)c2)O3)cc1	-0.7	106.4*	6.0
CCCn1c2ccccc2c2nnc(Sc3ccc4nsnc4c3[N+](=O)[O-])nc21	/	104.6*	51.6
Cc1ccc(Cl)cc1NC(=O)CSc1nc2c(c(C(F)(F)F)c1C#N)CCCC2	/	27.8	-7.9
COC(=O)/C=C/c1ccc(OC)c(/C=C/C(C)(C)O)c1	-15.5	20.8	-38.7
CCCCn1c(NCc2ccc(OC)cc2O)nc2ccccc21	/	5.7	-6.2
CCOC(=O)C1CCN(C(=O)N2c3ccccc3Sc3ccccc32)CC1	17.6	2.3	5.1
O=C(Nc1c(Cl)cc(Cl)cc1C(=O)NCCN1CCOCC1)c1cccc([N+](=O)[O-])c1	/	-23.9	-12.8
Cc1cccc(NC(=O)CSc2nnc(-c3ccncc3)n2-c2ccc(C)c(C)c2)c1	/	29.2	15.8
CN(CC(=O)Nc1ccc(Cl)cc1C(F)(F)F)S(=O)(=O)c1ccc(Br)cc1	/	-12.5	4.2
COc1cccc(N(CC(=O)Nc2c(C)n(C)n(-c3ccccc3)c2=O)S(C)(=O)=O)c1	/	-3.0	4.4
C[C@@H]1CCCCO[C@@H](CN(C)S(=O)(=O)c2ccc(Cl)cc2)[C@@H](C)CN([C@H](C)CO)C(=O)c2cc(NC(=O)c3ccccc3)ccc2O1	46.2	87.6*	31.2
C[C@H]1CN([C@@H](C)CO)C(=O)c2cc(NC(=O)Nc3ccc(F)cc3)ccc2O[C@H]1CN(C)Cc1ccc(C(=O)Nc2ccccc2N)cc1	/	?	8.3
CC(C)NC(=O)Nc1cccc2c1O[C@@H](CN(C)S(=O)(=O)c1ccccc1)[C@@H](C)CN([C@@H](C)CO)C2=O	-1.4	-9.8	-0.4
O=C(COc1ccc(I)cc1)Nc1cccnc1	/	-8.2	0.4
C[C@@H]1CN([C@H](C)CO)C(=O)c2cc(NC(=O)Nc3ccc(F)cc3)ccc2O[C@H]1CN(C)Cc1ccc(Cl)c(Cl)c1	-39.5	15.0	5.1
CC(C)NC(=O)Nc1ccc2c(c1)C(=O)N([C@@H](C)CO)C[C@@H](C)[C@@H](CN(C)Cc1ccc3c(c1)OCO3)O2	/	-2.6	-11.3
C[C@H]1CN([C@@H](C)CO)C(=O)Cc2cc(NS(C)(=O)=O)ccc2O[C@@H]1CN(C)Cc1ccc(C(=O)Nc2ccccc2N)cc1	/	16.2	-7.2
Cc1ccc(-c2nc3ccccc3[nH]2)cc1NC(=O)C(C)Oc1ccc(Cl)cc1Cl (centres undefined)	/	72.5	-8.4
O=C1Nc2ccccc2/C1=C\c1c(Cl)[nH]c2ccccc12	29.7	97.3*	39.6
C=C(C)[C@@]12O[C@@H]1[C@@]1(C)C(=CC2=O)CC[C@@H](O)[C@@H]1C	49.8	113.9*	47.5
C=CC(C)(O)CC(/C=C(\C)CC(/C=C(\C)CCC=C(C)C)OC(C)=O)OC(C)=O (centres undefined)	-4.5	98.2*	1.2
O=C(CSc1nnc(-c2ccccc2Cl)n1-c1ccccc1)N1CCc2ccccc21	/	-3.0	8.3

From PubChem
